Data published in PubChem BioAssay AID1159580 (chemical genetic matrix, 2015).
Among all 5,500 compounds or so, about 2,000 (36%) were called active. About 18% were inconclusive and are not listed. No stated cut-off is given here; in the data, active means normalized growth mostly below about 0.91 (no sharp cut-off); inconclusive means no clear call, values can overlap the other calls; inactive means mostly above about 0.92. The list shows a part of the results.

Assay: chemical genetic growth profiling, strain panel (AID 1159580);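 further: tested at 20 µM; growth read once vehicle control cultures reached saturation at 30 °C; 1 = growth at the plate median or of vehicle wells; lower values mean less growth of the strain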
Details: S. cerevisiae deletion strains, growth OD

Measured: normalized growth

N#C/C(=C\c1ccc(C(F)(F)F)cc1)c1ccc(O)cc1
inactive: locus YAR019C, strain CDC15, active compounds read low 0.969 | locus YBL105C, strain PKC1, active compounds read low 0.968 | locus YBR135W, strain CKS1, active compounds read low 0.965 | locus YBR136W, strain MEC1, active compounds read low 0.97 | locus YBR160W, strain CDC28, active compounds read low 0.976 | locus YDL017W, strain CDC7, active compounds read low 0.966 | locus YDL028C, strain MPS1, active compounds read low 0.976 | locus YDL101C, strain DUN1, active compounds read low 0.979 | locus YDL108W, strain KIN28, active compounds read low 0.972 | locus YDL132W, strain cdc53, active compounds read low 0.973 | locus YDR052C, strain DBF4, active compounds read low 0.988 | locus YDR054C, strain cdc34, active compounds read low 0.96 | locus YDR226W, strain ADK1, active compounds read low 0.969 | locus YFL009W, strain cdc4, active compounds read low 0.967 | locus YFL029C, strain CAK1, active compounds read low 0.978 | locus YFR003C, strain YPI1, active compounds read low 0.971 | locus YFR028C, strain CDC14, active compounds read low 0.964 | locus YIL147C, strain SLN1, active compounds read low 0.974 | locus YJL128C, strain PBS2, active compounds read low 0.913 | locus YJR016C, strain ILV3, active compounds read low 0.974 | locus YKL193C, strain SDS22, active compounds read low 0.972 | locus YMR001C, strain CDC5, active compounds read low 0.96 | locus YMR277W, strain FCP1, active compounds read low 0.963 | locus YNL006W, strain LST8, active compounds read low 0.959 | locus YNL161W, strain CBK1, active compounds read low 0.967 | locus YNL207W, strain RIO2, active compounds read low 0.961 | locus YNL222W, strain SSU72, active compounds read low 0.964 | locus YOL078W, strain AVO1, active compounds read low 0.973 | locus YOR329C, strain SCD5, active compounds read low 0.962 | locus YPL209C, strain IPL1, active compounds read low 0.965 | locus YPR025C, strain CCL1, active compounds read low 0.971 | locus YPR106W, strain ISR1, active compounds read low 0.965 | locus YPR111W, strain DBF20, active compounds read low 0.953 | strain NNK1, active compounds read low 0.95 | strain TSCII, active compounds read low 0.967
active: locus YDL214C, strain PRR2, active compounds read low 0.478 | locus YDR477W, strain SNF1, active compounds read low 0.497 | locus YER123W, strain YCK3, active compounds read low 0.508 | locus YER133W, strain GLC7, active compounds read low 0.492 | locus YFR019W, strain FAB1, active compounds read low 0.647 | locus YGR040W, strain KSS1, active compounds read low 0.53 | locus YGR052W, strain FMP48, active compounds read low 0.5 | locus YGR092W, strain DBF2, active compounds read low 0.365 | locus YHR030C, strain SLT2, active compounds read low 0.308 | locus YHR079C, strain IRE1, active compounds read low 0.334 | locus YHR082C, strain KSP1, active compounds read low 0.492 | locus YHR205W, strain SCH9, active compounds read low 0.359 | locus YJL095W, strain BCK1, active compounds read low 0.464 | locus YJL157C, strain FAR1, active compounds read low 0.47 | locus YJR066W, strain TOR1 (second series), active compounds read low 0.29 | locus YJR066W, strain TOR1, active compounds read low 0.435 | locus YKL048C, strain ELM1, active compounds read low 0.411 | locus YKL067W, strain YNK1, active compounds read low 0.525 | locus YKL101W, strain HSL1, active compounds read low 0.465 | locus YKL203C, strain TOR2, active compounds read low 0.428 | locus YLR113W, strain HOG1, active compounds read low 0.431 | locus YLR133W, strain CKI1, active compounds read low 0.498 | locus YLR403W, strain SFP1, active compounds read low 0.445 | locus YML070W, strain DAK1, active compounds read low 0.535 | locus YMR205C, strain PFK2 (second series), active compounds read low 0.54 | locus YNL020C, strain ARK1, active compounds read low 0.45 | locus YNL183C, strain NPR1, active compounds read low 0.467 | locus YNL307C, strain MCK1 (second series), active compounds read low 0.395 | locus YOL136C, strain PFK27, active compounds read low 0.492 | locus YOR061W, strain CKA2, active compounds read low 0.43 | locus YOR119C, strain RIO1, active compounds read low 0.498 | locus YOR231W, strain MKK1, active compounds read low 0.469 | locus YPL031C, strain PHO85, active compounds read low 0.421 | locus YPL153C, strain RAD53, active compounds read low 0.444 | locus YPL204W, strain HRR25, active compounds read low 0.453 | locus YPL256C, strain CLN2, active compounds read low 0.427
